The nature of test [1]: Cell Viability - LYMP2-017 (AID 972). Note: series mostly up to about 92 µM; % is set by controls: 0 for no effect and ±100 for the full control effect; nearly all actives have a fitted effect of over 55% in size. In outline: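 Cytotoxicity is scored as a concentration-dependent drop in cellular ATP in a human lymphoblastoid line after 24 hr treatment at 37 C. Values are AC50s from Hill-equation modelling.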
The nature of test [2]: Cell Viability - LYMP2-019 (AID 973).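 Note: 0% = DMSO alone and full effect = 92 µM tetraoctylammonium bromide; nearly all actives have a fitted effect of over 55% in size.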 The method, boiled down: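 Cytotoxicity is scored as a concentration-dependent drop in cellular ATP after cells (2500/well) receive compound for 24 hr at 37 C. Tetraoctylammonium bromide serves as positive control.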
Test [3] is described as follows: Cell Viability - LYMP2-021 (AID 974).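 Note: compound exposure lasts 24 hours at 37 °C; % is set by controls: 0 for no effect and ±100 for the full control effect; nearly all actives have a fitted effect of over 55% in size.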 In outline: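 Loss of cellular ATP, measured with a luciferase-based CellTiter-Glo readout, serves as the toxicity signal in human lymphoblastoid cells treated for 24 hours at 37 C. Potency is reported as AC50 from a standard Hill model.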
Test [4] is described as follows: Cell Viability - LYMP2-023 (AID 975).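 Note: cellular ATP measured by luciferase luminescence as viability proxy; series mostly up to about 92 µM; plate controls were DMSO only for no effect and 92 µM tetraoctylammonium bromide control for full effect; nearly all actives have a fitted effect of over 55% in size.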 The method, boiled down: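 Steps: seed 2500 human lymphoblastoid cells per well, incubate 5 hr at 37 C, add compound for 24 hr at 37 C, add CellTiter-Glo, hold 30 min at room temperature, read luminescence. AC50 derived by Hill modelling.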
Test [5] can be described thus: Cell Viability - LYMP2-025 (AID 976).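 Note: series mostly up to about 92 µM; plate controls were DMSO only for no effect and tetraoctylammonium bromide control for full effect.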 The method, boiled down:
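Acute cytotoxicity is scored as a concentration-dependent fall in intracellular ATP, measured by luciferase luminescence, in human lymphoblastoid LYMP2-025 cells exposed to compound for 24 hours at 37 C. AC50 values come from standard Hill fits.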

Test [6] can be described thus: Cell Viability - LYMP2-002 (AID 977).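 Note: series mostly up to about 92 µM; plate controls were DMSO only for no effect and 92 µM tetraoctylammonium bromide for full effect.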 In outline:
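Human lymphoblastoid cells, 2500/well, complete medium; 5 h 37 C settle; compound 24 h 37 C; CellTiter-Glo, 30 min RT; luminescence. Decrease in ATP = cytotoxicity; AC50 via Hill equation.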

Test [7] can be described thus: Cell Viability - LYMP2-006 (AID 978). Note: series mostly up to about 92 µM; % is set by controls: 0 for no effect and ±100 for the full control effect; nearly all actives have a fitted effect of over 60% in size. The method, boiled down:
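Potency values are Hill-fit AC50s for decreases in intracellular ATP (CellTiter-Glo luminescence). LYMP2-006 lymphoblastoid cells, 2500 per well, were exposed to compound in complete culture medium for 24 hr at 37 C.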

The nature of test [8]: Cell Viability - LYMP2-007 (AID 979).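 Note: cells exposed to compound for 24 h before reading; 0% = DMSO only and the negative end = 92 µM tetraoctylammonium bromide; nearly all actives have a fitted effect of over 60% in size.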 The method, boiled down:
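Cells are seeded at 2500 per well and rested 5 hr. Compounds are then added over a concentration series for 24 hr at 37 C. CellTiter-Glo is added for 30 min at room temperature before luminescence reading.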

Test [9] in a line: Cell Viability - LYMP2-008 (AID 980). Note: % is set by controls: 0 for no effect and ±100 for the full control effect; nearly all actives have a fitted effect of over 60% in size. In outline: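 Cells seeded at 2500/well and rested 5 hr at 37 C; compounds added over a concentration range and incubated 24 hr at 37 C; CellTiter-Glo added, 30 min at room temperature; luminescence read and AC50 fitted with Hill model.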
Test [10] can be described thus: Cell Viability - LYMP2-010 (AID 981). In outline: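 Steps: seed 2500 LYMP2-010 cells per well; incubate 5 hr at 37 C; add compound; incubate 24 hr at 37 C; add CellTiter-Glo, wait 30 min at room temperature; read luminescence. Concentration-response fitted to Hill equation for AC50.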
The nature of test [11]: Cell Viability - LYMP2-012 (AID 982).
A short description of test [12]: Cell Viability - LYMP2-014 (AID 983).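 Note: series mostly up to about 92 µM; plate controls were DMSO only for no effect and 92 µM tetraoctylammonium bromide for full effect; nearly all actives have a fitted effect of over 50% in size.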 In outline:
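Cells are plated at 2500/well and left 5 hr at 37 C. Compounds are added across a concentration range and incubated 24 hr at 37 C in complete medium. CellTiter-Glo is added, and luminescence is read after 30 min at room temperature.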

Test [13] can be described thus: Cell Viability - LYMP2-016 (AID 984). The method, boiled down:
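Cytotoxicity was scored by luminescent ATP content (CellTiter-Glo) after 24 h compound exposure at 37 C of a human lymphoblastoid line at 2500 cells/well. Concentration-response data were fitted to the Hill equation for AC50.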

Test [14] in a line: Cell Viability - LYMP2-018 (AID 985).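 Note: compound exposure lasted 24 hr at 37 °C; plate controls were DMSO only for no effect and tetraoctylammonium bromide at 92 µM for full effect; nearly all actives have a fitted effect of over 50% in size.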 The method, boiled down: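 Seed 2500 lymphoblastoid cells per well, incubate 5 hr at 37 C, add compound and incubate 24 hr at 37 C, add CellTiter-Glo, wait 30 min at room temperature, then read luminescence.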
Test [15] in a line: Cell Viability - LYMP2-020 (AID 986). The method, boiled down: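 Seed 2500 cells per well and incubate 5 hr at 37 C. Add compounds at a concentration series and incubate 24 hr at 37 C. Add CellTiter-Glo, wait 30 min at RT, read luminescence, and fit a Hill curve for AC50.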
A short description of test [16]: Cell Viability - LYMP2-022 (AID 987). The method, boiled down: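 Cells were seeded at 2500 per well, rested 5 hr at 37 C, and treated with titrated compounds for 24 hr at 37 C. Cellular ATP was then quantified by luciferase luminescence, and AC50 values were derived from Hill-modelled concentration-response curves.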
Test [17] can be described thus: Cell Viability - LYMP2-024 (AID 988).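 Note: plate controls were DMSO only for no effect and 92 µM tetraoctylammonium bromide for full effect; nearly all actives have a fitted effect of over 60% in size.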 In outline: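 qHTS cytotoxicity, human lymphoblastoid line, complete medium; 24 h cpd treatment, 37 C; CellTiter-Glo ATP luminescence readout; tetraoctylammonium bromide positive control; AC50 via Hill fit.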
Test [18] in a line: Cell Viability - LYMP2-026 (AID 989). Note: % is set by controls: 0 for no effect and ±100 for the full control effect; nearly all actives have a fitted effect of over 50% in size. In outline:
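Cells are seeded at 2500 per well and held 5 hr at 37 C. Compounds are added in concentration series for 24 hr, then CellTiter-Glo reagent is applied and luminescence read.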

A short description of test [19]: Cell Viability - LYMP1-002 - Assay at 24 hr (AID 993). Note: % is set by controls: 0 for no effect and ±100 for the full control effect. The method, boiled down:
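Acute toxicity is measured as concentration-dependent loss of cellular ATP in a human lymphoblastoid line (Coriell LYMP1-002) after 24 h treatment in complete medium. ATP is quantified by luciferase luminescence and AC50 derived by Hill modelling.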

Test [20] is described as follows: Cell Viability - LYMP1-002 - Assay at 40 hr (AID 994). The method, boiled down:
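Cells are plated at 2500 per well and rested 5 hr at 37 C. Compounds are added and incubated 40 hr at 37 C. CellTiter-Glo reagent is added for 30 min at room temperature before luminescence is read.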

For test [21], the target named is Bile acid receptor (Homo sapiens) (UniProt Q96RI1). As to the kind of experiment: qHTS assay for small molecule antagonists of farnesoid X receptor signaling (AID 588526; calls by dose curve; note: potency is the fitted concentration of half-maximal effect). The method, boiled down:
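Antagonist mode: titrated compounds tested against chenodeoxycholic acid stimulation (normalized to 50 uM CDCA and DMSO) in GeneBLAzer HEK293T cells for 16 h. Beta-lactamase read by CCF4 fluorescence; IC50 from Hill fits.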

Test [22] deals with Glucocorticoid receptor (Homo sapiens) (UniProt P04150). The experiment in a line: qHTS assay for small molecule agonists of glucocorticoid receptor signaling (AID 588532; active = well fitted curve in the direction sought with a large enough effect in the signal ratio, with a control signal flat; the % refers to the signal ratio;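 note: 100% = dexamethasone at 0.1 µM and 0% = DMSO only wells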). The conditions noted are these: HeLa MMTV-bla, beta-lactamase ratio, agonist, 18 h; stronger effect = higher value; percent of dexamethasone control, DMSO zero. The method, boiled down:
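MMTV-bla HeLa beta-lactamase reporter cells in 1% charcoal/dextran FBS medium, compounds up to 92 uM for 18 h at 37 C, CCF4 readout; normalized to 0.1 uM dexamethasone (100%), EC50 and efficacy from Hill fits.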

Where “and” joins values, the source holds several entries; their conditions need not be identical. Equal values may be shown once. Inconclusive results are not listed. The source holds several records for some structures; these can differ, active in one and inactive in another. Calls of active or inactive are those of the source. Unless noted, calls come from the whole dose curve; as a rule, active = well fitted cell-killing curve with a large enough effect; inconclusive = small, poorly fitted or top-dose-only effect; inactive = flat fitted curve, though single readings scatter.

Chain of Glucocorticoid receptor (Homo sapiens) (P04150 whole entry, looked up): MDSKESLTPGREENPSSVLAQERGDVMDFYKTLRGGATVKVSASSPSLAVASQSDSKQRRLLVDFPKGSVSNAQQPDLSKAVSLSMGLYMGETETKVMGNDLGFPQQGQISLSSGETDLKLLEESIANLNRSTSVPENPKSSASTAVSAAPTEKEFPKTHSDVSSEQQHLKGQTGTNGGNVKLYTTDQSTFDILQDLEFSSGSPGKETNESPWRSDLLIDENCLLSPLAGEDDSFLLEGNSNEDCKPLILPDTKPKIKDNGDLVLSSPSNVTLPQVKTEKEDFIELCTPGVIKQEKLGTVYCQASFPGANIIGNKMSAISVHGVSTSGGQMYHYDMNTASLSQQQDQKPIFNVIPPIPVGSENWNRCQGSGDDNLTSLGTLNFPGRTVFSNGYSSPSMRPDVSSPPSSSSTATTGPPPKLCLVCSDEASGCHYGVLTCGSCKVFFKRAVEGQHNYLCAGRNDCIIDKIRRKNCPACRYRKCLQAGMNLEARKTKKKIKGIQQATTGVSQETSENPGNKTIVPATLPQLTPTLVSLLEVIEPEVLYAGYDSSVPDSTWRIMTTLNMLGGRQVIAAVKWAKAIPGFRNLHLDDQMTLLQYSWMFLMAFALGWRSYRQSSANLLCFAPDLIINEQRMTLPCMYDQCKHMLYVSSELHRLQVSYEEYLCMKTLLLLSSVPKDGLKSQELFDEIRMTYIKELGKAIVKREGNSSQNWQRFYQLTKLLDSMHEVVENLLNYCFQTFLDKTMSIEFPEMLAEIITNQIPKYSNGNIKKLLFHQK
Chain of Bile acid receptor (Homo sapiens) (Q96RI1 whole entry, looked up): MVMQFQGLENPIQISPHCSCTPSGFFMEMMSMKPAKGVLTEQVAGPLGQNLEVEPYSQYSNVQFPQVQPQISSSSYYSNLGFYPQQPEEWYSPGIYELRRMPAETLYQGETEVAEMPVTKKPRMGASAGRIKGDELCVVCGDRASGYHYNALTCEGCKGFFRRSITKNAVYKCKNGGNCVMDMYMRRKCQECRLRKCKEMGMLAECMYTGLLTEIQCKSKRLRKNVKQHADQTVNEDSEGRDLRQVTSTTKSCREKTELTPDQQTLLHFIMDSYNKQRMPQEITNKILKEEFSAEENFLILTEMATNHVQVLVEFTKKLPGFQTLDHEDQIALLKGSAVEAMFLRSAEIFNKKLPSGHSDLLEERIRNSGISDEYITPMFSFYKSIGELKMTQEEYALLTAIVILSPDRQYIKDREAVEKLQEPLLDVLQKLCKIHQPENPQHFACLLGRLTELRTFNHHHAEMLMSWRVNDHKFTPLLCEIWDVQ

`CC(C)(c1cc(Br)c(O)c(Br)c1)c1cc(Br)c(O)c(Br)c1`: the call in test [1], in test [2], in [3], in [4], in test [5] and in test [6] was inactive. Besides, the compound was classed as inactive in [7], in test [8], in [9], in test [10], in test [11] and in test [12]. The call in test [13], in [14], in test [15], in test [16], in [17] and in test [18] was inactive. For the same compound, the compound was called inactive in test [19] and in [20]. Besides, the Potency in test [21] is 28.2 µM (active) and inactive. In addition, in test [22], the activation was -10.8% (inactive) and 25.4% (inactive) and -11.2% (inactive).

Source of the values: PubChem BioAssay (NCATS).
